GCN5L2 inh: blocks human GCN5L2 histone acetyltransferase; Q92830; GCN5L2 HAT assay, ThioGlo1 CoA-SH fluorescence; Potency, µM (series often up to 58.9 µM), inactives show at the highest dose activity change, negative = inhibition, most hits filed as inhibitors; hit rate 0.21% among 390,000; further: on the % scale 0 is the no-effect control and ±100 the full control effect
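Titration-based screen in which CoA formation is detected via maleimide probe ThioGlo1 (50uM) turning fluorescent on thiol reaction; substrates H3(1-25) 75uM and acetyl-CoA 70uM, GCN5L2 20nM, 20 min incubation at room temperature.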
WRN helicase inh: WRN helicase (human) inhibition. hit rate 0.46% among 360,000. Q14191. WRN helicase unwinding, fluorescent forked duplex, kinetic. Potency, µM (top dose mostly 114 µM), without a hit: at the top dose activity change, negative = inhibition, usual class: inhibitors; further: on the % scale 0 is the no-effect control and ±100 the full control effect; nearly all actives have a fitted effect of over 55% in size
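WRN at 20 nM final preincubated with compound 15 min at room temperature; reaction started with 100 nM fluorophore/quencher forked duplex oligonucleotide and 2 mM ATP final. Unwinding followed kinetically by red fluorescence (ex 525, em 598 nm).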
BLM inh: Bloom syndrome helicase (human) inhibition; P54132; recombinant BLM DNA unwinding, fluorescence dequenching; Potency, µM (doses to about 56.1 µM), without a hit: at the top dose activity change, negative = inhibition, hits mostly inhibitors; hit rate 0.2% among 350,000;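 further: plate controls were vehicle for no effect and no enzyme for full effect; nearly all actives have a fitted effect of over 35% in size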
ERG Ets-DNA blk: ERG Ets/DNA interaction inhibition. fluorescence polarization, His-ERG Ets domain / labelled DNA. AID 624246. P11308. hit rate 0.028% among 370,000. Potency, µM (highest dose often 76.9 µM), without a hit: top-dose FP activity, negative = inhibition, hits mostly inhibitors; active means well fitted inhibition curve with a large enough effect in the polarisation, with a control signal flat; inconclusive means small, poorly fitted or top-dose-only effect, or effect the other way, or a change in a side signal; inactive means no such curve, though single readings can be large or run the other way; the % refers to the polarisation;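 further: polarization taken with two DNA probes labelled with fluorescein and Texas red; % of control where 0% means no effect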
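His-tagged ERG Ets domain (1 uM in the protein solution; 300mM KCl, 50mM Tris-HCl, 1mM EDTA, 1mM DTT, pH 7.5) received compound, then a probe mix of 5 nM fluorescein-DNA and 100nM Texas-615-DNA. Fluorescence polarization was read for both dyes.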
APEX1 inh: APE1 (human) endonuclease inhibition. P27695. recombinant APE1, TAMRA/BHQ-2 abasic DNA cleavage fluorescence. Potency, µM (titrated, usually from 65.8 µM), for the others: at the highest dose activity change, negative = inhibition, hits mostly inhibitors. hit rate 0.35% among 350,000. AID 2517;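 further: plate controls were vehicle for no effect and reference inhibitor for full effect; nearly all actives have a fitted effect of over 55% in size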
Target sequence (P27695 whole entry, looked up): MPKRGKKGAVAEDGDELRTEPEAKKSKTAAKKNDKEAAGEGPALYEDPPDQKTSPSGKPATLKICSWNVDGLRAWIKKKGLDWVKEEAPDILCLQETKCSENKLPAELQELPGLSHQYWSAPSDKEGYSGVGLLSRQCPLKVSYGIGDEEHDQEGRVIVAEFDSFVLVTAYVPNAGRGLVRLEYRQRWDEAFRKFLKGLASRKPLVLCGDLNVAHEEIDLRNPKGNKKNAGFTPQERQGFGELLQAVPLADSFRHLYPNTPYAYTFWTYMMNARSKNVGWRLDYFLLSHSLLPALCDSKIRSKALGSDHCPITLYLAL
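Measures dequenching upon AP-site incision of a 5'-TAMRA/3'-BHQ-2 THF-containing duplex, 50 nM; human APE1 0.75 nM after 15 min room-temperature exposure to compound; kinetic three-point read at one-minute spacing.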
RECQ1 helicase: inhibitors of human RECQ1 DNA helicase. P46063. RECQ1 DNA unwinding, red fluorescence kinetic read. Potency, µM (doses to about 57.3 µM), for inactives: at the highest dose activity, negative = inhibition, actives largely listed as inhibitors. hit rate 0.54% among 240,000. AID 2549;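 further: plate controls were vehicle for no effect and no enzyme for full effect; nearly all actives have a fitted effect of over 30% in size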
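RECQ1T1 50 nM; forked duplex (20 bp + 30-nt ss tails) 200 nM, ATP 2 mM final; pH 8.0, 2 mM MgCl2, 2.5 ug/ml poly(dI-dC); 15 min compound preincubation; discontinuous kinetic read over 2 h at RT.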
An asterisk follows results filed as active; i = inactive; ? = inconclusive; . = no result given; ! = a repeat was not active; [ ] = remark or other dose. Only some compounds are listed: those with a hit (about 0.88% of all), similar ones and a draw of the others. Unless noted, the call rests on the fitted dose curve; in most records, active means well fitted curve in the direction sought with a large enough effect; inconclusive means small, poorly fitted or top-dose-only effect, or another doubt; inactive means no such curve, though single readings can be large; an effect the other way counts as inactive or inconclusive. Potency means the concentration at half of the fitted maximal effect.

SMILES	GCN5L2 inh	WRN helicase inh	BLM inh	ERG Ets-DNA blk	APEX1 inh	RECQ1 helicase
O=c1c(C(c2ccccc2)c2c(O)sc3ccccc3c2=O)c(O)sc2ccccc12	25.1µM*	-1.4%[57.1 µM]	?	.	-9.0%	31.6µM*
Cc1ccc(-c2cc(C(=O)NCc3ccco3)c3ccccc3n2)o1	?	56.2µM*	-21.5%	2.3%	31.6µM*	?
Clc1nssc1=Nc1ccccc1	3.98µM*	?	-12.1%	2.2%	8.3%	-14.6%
Nc1cc(S(=O)(=O)O)cc2ccc(S(=O)(=O)O)cc12	.	-14.6%	.	-23.7%	.	.
O=C(Cc1nnc(NC(=O)c2ccccc2)s1)N/N=C\c1ccc(O)c(O)c1	-21.7%	17.8µM*	?	5.6%	?	.
CCOc1ccc(CC(=O)NCc2ccc3c(c2)cc(C)n3C)cc1	-4.0%	-1.8%	-2.3%	39.8µM*	3.9%	-1.5%
Cc1[nH]n(-c2ccccc2)c(=S)c1C=Nc1cccc([N+](=O)[O-])c1	10µM*	-19.3%[57.1 µM]	0.2%	1.5%	-3.1%	i
O=c1c2ccccc2sc2nc(C3CCCCC3)n(Cc3ccco3)c(=O)c12	-27.9%	-22.1%	2.7%	4.9%	2.2%	-2.9%
O=C1c2cccc3c(O)ccc(c23)C(=O)N1c1ccc(Cl)cc1	-3.3%	?	-2.2%	7.8%	77.9%	.
NC(=O)c1sc2nc3c(c(-c4ccco4)c2c1N)CCCC3	-5.9%	-16.0%	-6.6%	-3.0%	-5.1%	8.3%
O=C(Nc1ccc([N+](=O)[O-])cc1)c1ccccc1F	-4.9%	-4.3%	-1.2%	4.7%	5.0%	-0.7%
Cc1cc(C(=O)O)ccc1-c1ccc(/C=C2\SC(=O)N(CC(=O)Nc3ccc4c(c3)OCO4)C2=O)o1	-20.6%	.	11.2µM*	.	6.7µM*	.
CN1C(=O)/C(=C/c2ccc(C(=O)Nc3ccc(O)cc3C(=O)O)cc2)SC1=S	-24.0%	-2.2%	-12.0%	4.2%	23.8µM*	.
CC(=O)N(C[C@@H](O)CO)c1c(I)c(C(=O)NC[C@@H](O)CO)c(I)c(C(=O)NC[C@@H](O)CO)c1I	10µM*	.	-2.6%[21.4 µM]	.	-1.2%[21 µM]	-14.0%[25.9 µM]
O=C(N/N=C1/CCCc2ccccc21)c1cc([N+](=O)[O-])cc([N+](=O)[O-])c1	-8.2%	.	-2.1%	.	7.8%	i
COc1ccccc1/C=C/c1nc(C#N)c(N2CCN(c3ccccc3)CC2)o1	-14.6%	.	-2.7%	9.9%	.	.
COc1cc(/C=C2/SC(=S)N(c3c(C)n(C)n(-c4ccccc4)c3=O)C2=O)ccc1O	-5.3%	?	-8.8%	158.4%	-10.1%	22.4µM*
O=C(N/N=C/c1cccnc1)/C(=C\c1cccs1)NC(=O)c1ccccc1	-7.9%	-13.4%	2.7%	1.9%	2.9%	-6.7%
O=C(CSc1nc(-c2ccccc2)nc2c1Cc1ccccc1O2)Nc1ccccc1	-7.9%	.	1.4%	.	?	-8.3%
CC1(Cc2ccc(C(F)(F)F)o2)C(=O)Nc2cc(-c3ccc(F)cc3F)ccc21 (centres undefined)	.	-4.7%	.	.	.	.
CCC(/C=C1\Sc2ccc(OC)cc2N1CC)=C\c1sc2ccc(OC)cc2[n+]1CCCS(=O)(=O)[O-]	2.5%	31.9%	3.9%	134.5%	?	-8.3%
CC12C(=O)N(c3nccs3)C(=O)C1C1C=CC2C1 (centres undefined)	-23.6%	-33.7%	-5.1%	-0.9%	10µM*	-20.5%
CCC1CC=CC2C1C(=O)N(Cc1ccccc1)C2c1ccoc1 (centres undefined)	.	.	-10.6%	.	-4.3%	-12.3%
[O-][n+]1c2ccccc2[n+]([O-])c2cc(O)ccc21	0.5%	?	-29.9%	14.6%	18.9µM*	.
Cc1noc(C)c1-c1nc(NCc2ccccc2)c2ccccc2n1	25.1µM*	.	1.6%	.	-4.0%	-2.4%

Screens: PubChem BioAssay, National Center for Advancing Translational Sciences (NCATS)
